A selection: hits, their analogues and other compounds. The true share with any hit is near 2.2%.
TRAIL sens C8 – sensitizes caspase-8 expressing cells to TRAIL; NB7+C8 cells + TRAIL, ATPlite viability luminescence; inhibition (viability loss, TRAIL sensitization), % at 10 µM; 1% of 360,000 active; AID 624354;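 active means compounds causing at least 50% loss of cell viability in the single-dose screen, relative to plate controls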
hiPSC survival – increases survival of single human iPS cells; 0.044% of 360,000 active; hiPSC single-cell survival, ATPlite luminescence; 100% = ROCK inhibitor wells, 0% = DMSO; AID 602274; survival enhancement, % at 20 µM; in the data active means survival enhancement above about 18%;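 further: cells exposed to compounds for 16 hours before the ATP read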
PPC-1+TRAIL kill – PPC-1 cancer cell killing with TRAIL present. PPC-1 cells + TRAIL, ATPLite viability luminescence. cell killing (% activity), % at 4 µM or 5 µM. 0.41% of 220,000 active. AID 1443;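 active means cell killing above 50% in the first pass at 4 µM, then a duplicate retest at 5 µM averaging 50% or more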
CF NFkB block – inhibitors of cystic fibrosis induced NF-kB. AID 588850. KKLEB NF-kB-GFP reporter, PAF-induced, GFP fluorescence overnight. 0.86% of 360,000 active. inhibition, % at 5 µM;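 active means at least 50% inhibition at 5 µM, scaled per plate between neutral and stimulator controls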;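 further: PAF is a Pseudomonas aeruginosa culture filtrate used as stimulus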
KKLEB cytotox – CF airway cell cytotoxicity counter-screen; KKLEB CF airway cells viability, ATPlite luminescence, overnight; hits give low values; cells stimulated with P. aeruginosa culture filtrate; activity change (cytotoxicity), % at 5 µM; 0.36% of 360,000 active; AID 602141;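 active means corrected activity change at or below -50% at 5 µM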
HIF-2a inh – HIF-2a inhibition; 786-0 RCC cells HIF-2a reporter, luciferase luminescence, overnight; inhibition, % at 18.8 µM; 0.72% of 360,000 active; AID 624352;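 active means inhibition of the luminescence signal of 40% or more relative to plate controls, in a single-dose primary screen at 18.75 µM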
CF NFkB conf – confirmation of cystic fibrosis induced NF-kB inhibitors | AID 602472 | inhibition, % at 5 µM | 64% of 1,300 active | shares compounds with CF NFkB block | KKLEB CF airway cells, PAF-induced NF-kB-GFP fluorescence, overnight; in the data active means inhibition above about 40%;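 further: stimulus PAF is a Pseudomonas aeruginosa filtrate and not platelet activating factor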
Large screens that a line does not name were inactive (follow-up assays come after a bar, where shown); ! = not active in a repeat.

Cc1c(O)ccc2c(-c3ccccc3)cc(=O)oc12	CF NFkB block 75.2 (no result: PPC-1+TRAIL kill) | CF NFkB conf 95.1
O=C1OC(Nc2nc(-c3ccc(F)cc3)cs2)c2ccccc21 (configuration not stated)	CF NFkB block 53 (no result: PPC-1+TRAIL kill) | CF NFkB conf 71
O=C(NCc1cccc(F)c1)C1CCC(=O)N(C2CC2)C1 (configuration not stated)	none (no result: PPC-1+TRAIL kill)
COc1ccc(-c2cc(=O)oc3c(C)c(OC(=O)c4cccs4)ccc23)cc1	CF NFkB block 72 | CF NFkB conf 96
Cc1oc(-c2ccc3c(c2)OCCO3)cc1C(=O)NCC(=O)O	none (no result: PPC-1+TRAIL kill)
C[C@@H]1CN([C@H](C)CO)C(=O)CCCn2cc(nn2)CO[C@H]1CN(C)C(=O)Nc1ccccc1	none (no result: PPC-1+TRAIL kill)
COc1ccc(C(C(=O)NC2CCCC2)N(CCCO)C(=O)c2snc(C(N)=O)c2N)cc1 (configuration not stated)	none (no result: PPC-1+TRAIL kill)
CCN(Cc1ccccc1)C(=O)CN1C(=O)NC2(CC(C)CC(C)(C)C2)C1=O (configuration not stated)	none (no result: PPC-1+TRAIL kill)
COc1ccc(-c2cn[nH]c2-c2ccc(OCc3ccccc3F)cc2O)cc1OC	CF NFkB block 60 | CF NFkB conf 60
COc1ccc2ccc(O)c(CN3CCN(S(=O)(=O)c4cccc(C(F)(F)F)c4)CC3)c2c1	CF NFkB block 70 (no result: PPC-1+TRAIL kill) | CF NFkB conf inactive
Cc1c2ccncc2cc2c1[nH]c1ccccc12	CF NFkB block 55 (no result: PPC-1+TRAIL kill) | CF NFkB conf inactive
Oc1ccc(C[C@H]2CN([C@@H](Cc3ccc(O)cc3)CN3CCC[C@@H]3CN3C(=S)NC[C@@H]3Cc3ccccc3)C(=S)N2CC2CCCCCC2)cc1	CF NFkB block 58 (no result: PPC-1+TRAIL kill) | CF NFkB conf inactive
CN(C)c1ccc(C(=S)Nc2ccccc2)cc1	none
O=C(Nc1ccc(Cl)c(Cl)c1)c1ccccc1	none (no result: PPC-1+TRAIL kill)
O=C1COc2ccc(C(=O)CSc3nc4ccccc4c(=O)n3-c3ccc(Cl)c(Cl)c3)cc2N1	CF NFkB block 55 | CF NFkB conf inactive
CC(C)C[C@@H](CN1CCCC1CN1C(=S)NC[C@@H]1Cc1ccc(O)cc1)N1C[C@H](Cc2ccc(O)cc2)N(CC2CCCCC2)C1=S (some centres not stated)	CF NFkB block 59 (no result: PPC-1+TRAIL kill) | CF NFkB conf 60
CC(=O)OCC(=O)[C@@]12OC(C)(C)O[C@@H]1CC1C3C[C@H](F)C4=CC(=O)C=CC4(C)[C@@]3(F)C(O)CC12C (some centres not stated)	CF NFkB block 73 (no result: PPC-1+TRAIL kill) | CF NFkB conf inactive
O=S1(=O)CC=C(CSC(=S)NC2CCS(=O)(=O)C2)C1 (configuration not stated)	CF NFkB block 51.4 | CF NFkB conf 95.8
COc1ccc(C(=O)NC(C)Cc2c[nH]c3ccccc23)cc1 (configuration not stated)	none (no result: PPC-1+TRAIL kill)
COc1cccc(C(=O)N2CCCc3ccccc32)c1	CF NFkB block 54 | CF NFkB conf inactive
C=C1C(=O)O[C@@]23[C@H]1CC[C@@H](C)[C@@H]2CC[C@@]1(C)O[C@@H]31	CF NFkB block 54 (no result: PPC-1+TRAIL kill) | CF NFkB conf 71
CC(=O)Nc1nc2cc(N)ccc2s1	none (no result: PPC-1+TRAIL kill)
CC(C)c1nc(CNC(=O)C2CCC(=O)N(CCc3cccc(F)c3)C2)cs1 (configuration not stated)	none (no result: PPC-1+TRAIL kill)
O=[N+]([O-])c1cccc(/C=N/Nc2cc(N3CCOCC3)ncn2)c1	CF NFkB block 53.0 (no result: PPC-1+TRAIL kill) | CF NFkB conf 71.7
CN(C(=O)CSc1nc2ccccc2[nH]1)C1CCS(=O)(=O)C1 (configuration not stated)	none (no result: PPC-1+TRAIL kill)
Cc1nnc(SCC(=O)N2CCC(c3noc4ccc(F)cc34)CC2)s1	CF NFkB block 64 | CF NFkB conf 90
CC(C)C[C@H]1CNC(=S)N1C[C@H]1CCCN1C[C@H](Cc1ccccc1)N1C[C@H](Cc2ccc(O)cc2)N(CC2CCCCCC2)C1=S	CF NFkB block 61 (no result: PPC-1+TRAIL kill) | CF NFkB conf 44
COC(c1ccccc1)c1c(-c2ccccc2)nn(C)c1Cl (configuration not stated)	none
CCc1ccc2nc(N(CCCN(C)C)C(=O)c3ccc(S(=O)(=O)N(C)C4CCCCC4)cc3)sc2c1	none (no result: PPC-1+TRAIL kill)
COc1ccc(CCNC(=O)c2c(O)c3c([nH]c2=O)CCCC3)cc1	CF NFkB block 51 | CF NFkB conf inactive
Cc1cccn2c(=O)c3cc(S(=O)(=O)c4ccc(F)cc4)c(=N)n(Cc4ccco4)c3nc12	CF NFkB block 76 | CF NFkB conf inactive
